Assay results: article PMC13423814

Biological target: CHTOP (UniProt Q9Y3Y2)
Conditions: DSSO, in cells

CHTOP, sequence (Q9Y3Y2 whole entry): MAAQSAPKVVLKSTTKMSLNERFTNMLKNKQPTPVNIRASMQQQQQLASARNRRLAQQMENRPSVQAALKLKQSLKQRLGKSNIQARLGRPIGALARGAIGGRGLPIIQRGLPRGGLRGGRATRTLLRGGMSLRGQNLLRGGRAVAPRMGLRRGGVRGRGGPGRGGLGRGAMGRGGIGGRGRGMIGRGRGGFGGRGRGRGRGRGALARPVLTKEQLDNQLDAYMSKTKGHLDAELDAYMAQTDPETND
DDX39B, Q13838, sequence (Q13838 whole entry): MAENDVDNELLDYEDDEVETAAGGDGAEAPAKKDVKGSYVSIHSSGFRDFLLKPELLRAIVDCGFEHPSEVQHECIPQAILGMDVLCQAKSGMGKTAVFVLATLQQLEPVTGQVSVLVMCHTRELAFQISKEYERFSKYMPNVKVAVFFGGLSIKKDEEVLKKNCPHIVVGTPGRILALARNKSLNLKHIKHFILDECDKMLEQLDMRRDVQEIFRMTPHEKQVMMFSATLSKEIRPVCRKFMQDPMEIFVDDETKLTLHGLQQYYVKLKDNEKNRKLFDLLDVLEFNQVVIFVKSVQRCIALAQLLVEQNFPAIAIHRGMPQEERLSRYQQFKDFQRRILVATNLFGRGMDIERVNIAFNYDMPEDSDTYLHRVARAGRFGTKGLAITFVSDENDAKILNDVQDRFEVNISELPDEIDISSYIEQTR
EIF4A3, P38919, sequence (P38919 whole entry): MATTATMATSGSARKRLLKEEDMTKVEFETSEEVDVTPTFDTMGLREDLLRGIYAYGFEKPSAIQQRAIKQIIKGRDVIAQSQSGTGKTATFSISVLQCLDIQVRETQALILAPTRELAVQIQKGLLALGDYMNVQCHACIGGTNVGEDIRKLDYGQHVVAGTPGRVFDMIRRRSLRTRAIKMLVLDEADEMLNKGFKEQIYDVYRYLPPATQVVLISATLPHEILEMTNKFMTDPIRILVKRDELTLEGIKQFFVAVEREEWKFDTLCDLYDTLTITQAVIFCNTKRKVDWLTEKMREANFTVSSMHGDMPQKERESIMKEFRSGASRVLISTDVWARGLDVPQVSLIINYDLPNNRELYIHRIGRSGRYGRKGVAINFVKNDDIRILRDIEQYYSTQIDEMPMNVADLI
DDX39A, O00148, sequence (O00148 whole entry): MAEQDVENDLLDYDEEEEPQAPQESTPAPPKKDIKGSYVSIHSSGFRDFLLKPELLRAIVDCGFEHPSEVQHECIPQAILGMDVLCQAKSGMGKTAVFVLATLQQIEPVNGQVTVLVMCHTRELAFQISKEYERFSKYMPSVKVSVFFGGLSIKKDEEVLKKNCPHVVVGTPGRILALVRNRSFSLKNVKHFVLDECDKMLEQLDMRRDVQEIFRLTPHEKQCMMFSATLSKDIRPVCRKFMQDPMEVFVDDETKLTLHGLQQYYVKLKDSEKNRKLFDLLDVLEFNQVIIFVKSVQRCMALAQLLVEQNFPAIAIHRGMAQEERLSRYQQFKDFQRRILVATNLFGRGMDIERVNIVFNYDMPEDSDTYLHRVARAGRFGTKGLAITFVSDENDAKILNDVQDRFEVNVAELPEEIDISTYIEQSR

Row | Substance | cross-linked residues
1 | DDX39B, Q13838 | K188 - K226
2 | EIF4A3, P38919 | K152 - K81
3 | DDX39A, O00148 | K187 - S225
